In the library only some 5.2% were active in any assay of this set; here they are far more common.
VDR inhibitor: Inhibitors of the vitamin D receptor (VDR): qHTS; Potency, µM, without a hit: max response, negative = inhibition, hits mostly inhibitors; actives 0.93% (n = 400,000); VDR-SRC2-3 peptide fluorescence polarization, 2 h; Vitamin D3 receptor (Homo sapiens), P11473
Target sequence (P11473 whole entry, looked up): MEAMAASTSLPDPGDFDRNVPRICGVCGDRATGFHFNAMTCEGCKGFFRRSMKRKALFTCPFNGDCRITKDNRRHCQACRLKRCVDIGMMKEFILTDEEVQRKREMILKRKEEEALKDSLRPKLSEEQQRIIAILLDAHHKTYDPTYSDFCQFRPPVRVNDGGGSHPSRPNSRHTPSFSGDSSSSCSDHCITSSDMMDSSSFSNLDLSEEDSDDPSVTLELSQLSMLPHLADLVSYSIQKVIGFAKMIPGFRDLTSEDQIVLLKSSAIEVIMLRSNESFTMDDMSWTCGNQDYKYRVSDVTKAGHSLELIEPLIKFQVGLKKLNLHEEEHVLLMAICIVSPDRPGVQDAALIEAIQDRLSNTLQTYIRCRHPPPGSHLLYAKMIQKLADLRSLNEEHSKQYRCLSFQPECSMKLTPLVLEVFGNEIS
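Signal is fluorescence polarization, reporting how far test compounds block the interaction of VDR with the SRC2-3 coregulator peptide after a 2 h room-temperature incubation.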
TrxR1 substrate: qHTS Assay for Substrates of Mammalian Selenoprotein Thioredoxin Reductase 1 (TrxR1): qHTS. Thioredoxin reductase 1, cytoplasmic (Rattus norvegicus), O89049. purified TrxR1 substrate turnover, NADPH consumption readout. Potency, µM (series often up to 114 µM), inactives show top-dose activity change, negative = substrate turnover. actives 0.01% (n = 390,000). AID 588456, 2011; further: nearly all actives have a fitted effect of over 50% in size
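Rat TrxR1, dispensed at 90 nM, was prereduced with 400 uM NADPH (final) for 5 min at ~22 deg C, then incubated with compound 15 min before 400 uM selenite. A first-read NADPH fluorescence drop versus no-compound background flagged substrates.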
PLK1 PBD block: qHTS for Inhibitors of PLK1-PDB (polo-like kinase 1 - polo-box domain): Primary Screen. Potency, µM, for the others: max response, negative = inhibition, usual class: inhibitors. AID 720504, 2013. actives 2.8% (n = 360,000). Plk1 PBD binding of FITC phosphopeptide, fluorescence polarization; further: series mostly up to about 57 µM; nearly all actives have a fitted effect of over 65% in size
mIDH1 inhibitor: qHTS for Inhibitors of mutant isocitrate dehydrogenase 1 (IDH1): qHTS; Isocitrate dehydrogenase [NADP] cytoplasmic (Homo sapiens), O75874; IDH1-R132H enzyme, NADPH consumption, diaphorase/resazurin fluorescence; Potency, µM (series often up to 76.6 µM), inactives show at the top dose activity change, negative = inhibition, most hits filed as inhibitors; actives 0.093% (n = 390,000); AID 602179, 2012; further: nearly all actives have a fitted effect of over 65% in size
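IDH1-R132H (0.5 ug/mL) preincubated 30 min with compound, then NADPH (0.016 mM) and alpha-KG (2 mM) added; 80 min at RT, pH 7.5. Remaining NADPH coupled via diaphorase/resazurin to fluorescence (540/590 nm); concentration-response curves normalized to no-enzyme control.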
TrxR1 inh: qHTS Assay for Inhibitors of Mammalian Selenoprotein Thioredoxin Reductase 1 (TrxR1): qHTS; recombinant rTrxR1, NADPH fluorescence consumption, selenite substrate; actives 1% (n = 390,000); Potency, µM (highest dose often 114 µM), for the others: top-dose activity change, negative = inhibition, actives largely listed as inhibitors; AID 588453, 2011; Thioredoxin reductase 1, cytoplasmic (Rattus norvegicus), O89049; further: nearly all actives have a fitted effect of over 65% in size
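Rat TrxR1 (90 nM in the dispensed reagent) was pre-reduced with 400 uM NADPH for 5 min at room temperature, then incubated with compound for 15 min. After 400 uM selenite was added, NADPH fluorescence (Ex 340/Em 450 nm) was followed for 8 min.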
Sfp inh: qHTS Assay for Inhibitors of Bacillus subtilis Sfp phosphopantetheinyl transferase (PPTase); actives 3.5% (n = 310,000); Potency, µM, for the others: largest response in the series, negative = inhibition, usual class: inhibitors; 4'-phosphopantetheinyl transferase ffp (Bacillus subtilis), Q9F4F7; AID 1490, 2009; Biochemical Sfp PPTase activity, qHTS;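 further: the enzyme is Sfp with the accession as filed and its product quenches rhodamine fluorescence; 0% = enzyme reaction without inhibitor and -100% = no enzyme wells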
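Reaction rates are the 30-min fluorescence difference (ex 525, em 598 nm) in wells containing 15 nM Sfp, 5 uM rhodamine-CoA and 12.5 uM BHQ-2-YbbR at pH 7.6 with 10 mM MgCl2.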
* hit, by the source's call; ? = inconclusive; . = no result given; [ ] = another dose, or the depositor's remark. The call rests on the fitted dose curve; in most records, active means well fitted curve in the direction sought with a large enough effect; inconclusive means small, poorly fitted or top-dose-only effect, or another doubt; inactive means no such curve, though single readings can be large; an effect the other way counts as inactive or inconclusive. Unless noted, on the % scale 0 is the no-effect control and ±100 the full control effect; potency means the concentration at half of the fitted maximal effect.

SMILES | VDR inhibitor | TrxR1 substrate | PLK1 PBD block | mIDH1 inhibitor | TrxR1 inh | Sfp inh
CCC(=O)Nc1ccc(Cl)c(NC(=O)c2ccc([N+](=O)[O-])cc2)c1 | ? | 2% | 8.4µM* | 0% | 8% | 9%
CC(=O)n1cc(C=O)c2ccccc21 | . | 3% | . | . | 12% | .
CC1(C(=O)NCc2ccco2)CCN1C(=O)C1(c2ccccc2)CC1 (stereo not drawn) | . | . | -13% | . | . | .
COc1ccc(OCc2n(CC(=O)OC3CC(C)CCC3C(C)C)c3ccccc3[n+]2C)cc1 (stereo not drawn) | 1% | 2% | -1% | 1% | -2% | 35µM*
Cc1ccc(S(=O)(=O)Nc2cc3c(C(=O)OCc4ccccc4)c(C)oc3c3ccccc23)c(C)c1 | -9% | 5% | . | -3% | 18% | .
CN(C)/C=C1\C(=O)ON=C1c1ccccc1 | -18% | 7%[57.1 µM] | -7% | -5% | 21%[57.1 µM] | 10%
CN1C(=O)C(=O)/C(=C(/O)c2ccc(Br)cc2)C1c1ccccc1F (stereo not drawn) | 0% | -8% | 34µM* | 16% | -1% | 23%
O=C1c2ccccc2C(=O)N1/N=C/c1ccc(O)c(O)c1O | 79µM* | -24% | 13µM* | 10% | -6% | 7.9µM*
O=C(NNc1ccccc1)Nc1cc(Cl)ccc1Cl | 40µM* | -8% | -8% | 0% | 14%[57.1 µM] | .
CSc1ccccc1OCc1cc(C(=O)NCCc2nc(C)cc(C)n2)no1 | -3% | 3% | -4% | -5% | 20% | 0%
CCNc1ccc(Br)cc(C(=O)/C=C/c2ccc3c(c2)OCO3)c1=O | 89µM* | -5% | ? | 4% | 7.9µM* | -81%
CSc1nnc(C(C)(C)C)c(=O)n1/N=C/c1ccccc1O | ? | -8% | 24µM* | -2% | 2% | 6%
CCCC/C=C1/CCC(CN(C)C)C1=O (stereo not drawn) | ? | 4%[11.4 µM] | 12µM* | 1% | 0.63µM* | .
CCc1ccc(/C=C(/C#N)c2nc(-c3ccc(C)cc3)cs2)cc1 | -16% | 14%[11.4 µM] | . | -1% | 0% | .
CCc1ccc(/C=C/C(=O)c2ccc(N3CCOCC3)cc2)cc1 | -11% | 3%[57.1 µM] | -8% | 4% | -4%[57.1 µM] | 9%
COc1cccc(C(Nc2ccccn2)c2oc(CO)cc(=O)c2O)c1 (stereo not drawn) | ? | -2% | 21µM* | -2% | 71µM* | 4.5µM*
O=C1C2CCCN2C(c2ccccc2)N1c1ccc(F)cc1 (stereo not drawn) | -5% | 9% | -2% | 17% | 8%[57.1 µM] | -5%
O=C(CN1CCN(S(=O)(=O)c2ccc(Br)cc2)CC1)c1ccc(O)c(O)c1 | 2% | -4% | -19% | 5% | 21% | 79µM*
CCO/C(C)=N/Oc1cc(OC)cc(OC)c1 | . | . | -4% | . | . | .
CC(Sc1nc(C(C)(C)C)cc(-c2ccccc2)c1C#N)C(=O)Nc1ccccc1 (stereo not drawn) | ? | -4% | 12µM* | -11% | -1% | 14µM*
CCN1CCC2(CC1)C(C#N)=C(N)Oc1c2sc2nc(C)cc(C)c12 | 1% | 0%[57.1 µM] | -15% | 1% | -2%[57.1 µM] | 50µM*
CCOc1cc(N2CCOCC2)c(OCC)cc1NC(=O)c1cccc(N(C)C)c1 | 11% | -2%[57.1 µM] | 4% | -1% | 13%[57.1 µM] | -1%
CSCC[C@H](NC(=O)COc1cc2c(c3oc(=O)c(C)c(C)c13)CCC(C)(C)O2)C(=O)O | -21% | 485% | 30µM* | 1% | 60% | 26%

Screening data: PubChem, National Center for Advancing Translational Sciences (NCATS)
